Screening data as filed in PubChem.
Most compounds without a hit are left out; they make up all but 3% or so of the library.
esBAF inh: Bmi1 luciferase reporter increase in mESCs, primary screen, esBAF inhibitor project, mouse ES cells, Bmi1 luciferase knock-in, single point | AID 602393, 2012 | 24 h; 100% = twice the neutral-well signal | 350,000 compounds, 2% hits | reporter increase, % at 12.5 µM; in the data active means activation above about 40%; inconclusive means no clear call, values can overlap the other calls;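 further: a rise in the Bmi1 reporter signal indicates esBAF inhibition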
MITF act: activators of MITF-driven TRPM1 promoter reporter, primary screen, cell-based, SK-MEL-5, luciferase, single point; SK-MEL-5 TRPM1-promoter luciferase, 24 h; % of positive control, neutral wells = 0; activation, % at 12.5 µM; 300,000 compounds, 0.75% hits; AID 588334, 2011;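 active means mean activation of at least 80% with every replicate also reaching 80%; inconclusive means mean reaches 80% but some replicate falls short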
Wnt bcat act: Wnt/beta-catenin pathway activators, primary screen, cell-based, plate reader, single point; Wnt/beta-catenin reporter cell assay, activator; activation, % at 9.35 µM; 300,000 compounds, 1.2% hits; AID 743398, 2014; in the data active means activation above about 30%, passing the limit was not always enough; inconclusive means no clear call, values can overlap the other calls
Statin myotox sup: suppressors of statin myotoxicity in C2C12 myotubes, primary screen, cell-based, single point, plate reader. AID 602340, 2012. 330,000 compounds, 0.78% hits. C2C12 myotubes + simvastatin, ATP luminescence, 48 h; scaled: DMSO 0, geranylgeraniol control 100. rescue of ATP level, % at 7.49 µM;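 active means mean ATP rescue above about 67%, or every replicate alone reaching that limit, limit read from the data, passing the limit was not always enough; inconclusive means no clear call, values can overlap the other calls; inactive means mean under the limit and some replicate under it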;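 further: myotubes were challenged with 10 µM simvastatin during compound exposure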
Hits are given with their value; . = inactive; ? = inconclusive; / = not tested or not shown.

SMILES	esBAF inh	MITF act	Wnt bcat act	Statin myotox sup
O=C(Cc1ccc(F)cc1)Nc1nccs1	.	.	.	.
CC1(C)CC(=O)c2cnc(NC(=O)CCc3ccccc3)nc2C1	.	.	.	93
Cn1c(-c2ccc([N+](=O)[O-])cc2)nc2ccccc21	.	.	32.4	.
O=C(O)c1ccc(COc2ccc3ccccc3c2)o1	/	.	51	/
CO[C@@H]1CN(C)C(=O)c2cc(NC(=O)c3ccc(-c4ccccc4)cc3)ccc2OC[C@@H](C)NC[C@@H]1C	.	/	/	.
CO[C@H]1CN(C)C(=O)c2cc(NC(=O)NC(C)C)ccc2OC[C@H](C)N(Cc2ccc(-c3ccccn3)cc2)C[C@@H]1C	142.1	/	/	.
c1ccc(-n2ncc3c(NCc4cccnc4)ncnc32)cc1	/	.	/	/
Cc1cc(C)nc(NC(=S)NC(=O)c2ccccc2)n1	.	/	.	.
Cc1noc(C)c1NC(=O)N(C)C[C@@H]1Oc2ccc(NC(=O)Cn3cnnn3)cc2CC(=O)N([C@H](C)CO)C[C@@H]1C	.	/	/	.
COc1ccc(S(=O)(=O)NCc2csc(C)n2)cc1	.	.	.	142
C[C@@H]1CN([C@@H](C)CO)C(=O)c2cc(C3=CCCCC3)cnc2O[C@H]1CN(C)C(=O)Cc1cccnc1	.	/	/	.
O=C(C[C@H]1CC[C@@H]2[C@H](COC[C@H](O)CN2C(=O)C2CC2)O1)NCc1ccncc1	.	/	/	.
CN(C)/C=C/C(=O)/C=C/c1ccc(Cl)cc1	/	.	71.2	/
Cc1ccc(SCc2ccc(C(=O)Nc3nccs3)o2)cc1	/	.	.	/
c1cc(-c2ccc(N3CCOCC3)cc2)n2ccnc2c1	57	/	.	.
Cc1noc(C)c1CSc1nc2ccccc2s1	.	/	.	.
CC1=NN(C(N)=S)C(=O)C1N=Nc1cccc(C)c1 (stereo unspecified)	67	.	.	.
CC#CC#Cc1cccc(=O)o1	.	.	.	96.8
CC(C)c1cn(CC[C@H]2CC[C@@H](NC(=O)C3CCCCC3)[C@@H](CO)O2)nn1	.	/	/	.
O=C(N[C@H]1CC[C@@H](CC(=O)N2CCc3ccccc3C2)O[C@H]1CO)C1CC1	.	/	/	.
CCOC(=O)CN(C(=O)CSc1nnc2c(n1)[nH]c1ccc(F)cc12)c1ccccc1	.	.	.	121.0
c1cn2c(Nc3ccc4c(c3)OCCO4)c(-c3ccc(N4CCOCC4)cc3)nc2cn1	/	.	49	/
COc1ccc(-c2nnc(SCc3ccccc3)n2N)cc1	/	88	.	/
S=c1[nH]cc(-c2ccccc2)n1-c1ccccc1	.	.	.	97.9
O=C(Nc1ccc2c(c1)OCO2)Nc1cnccn1	?	.	/	.
SMILES	esBAF inh	MITF act	Wnt bcat act	Statin myotox sup
CCOC(=O)Nc1ccc2c(C)cc(=O)oc2c1	43.0	103.0	.	.
COc1ccccc1C1=NOC(C)(c2sc(-c3ccc(Cl)cc3)nc2C)C1 (stereo unspecified)	42.8	.	.	.
Cc1cc(C(=O)N/N=C/c2c(C)nn(-c3ccccc3)c2Cl)n[nH]1	52	/	.	.
CC1CC(C)CN(C(=O)CNC(=O)c2sc3ccccc3c2Cl)C1 (stereo unspecified)	.	.	.	.
Cc1ccc(NC(=O)O/N=C/c2ccc(N(C)C)cc2)cc1	56	.	.	.
C[C@@H]1CN([C@@H](C)CO)C(=O)Cc2cc(NC(=O)Nc3ccc(F)cc3)ccc2O[C@@H]1CN(C)Cc1ccc(Cl)c(Cl)c1	.	.	.	108
COc1ccc([C@H]2CC(=O)C=C(c3ccccc3)C2)cc1OC	.	.	.	80
CC(=O)OC1CC(n2ccc(NC(=O)c3ccccc3)nc2=O)OC1CO (stereo unspecified)	.	.	/	128
COc1ccc(-c2ccc3c(c2)[C@@H]2[C@@H](CCN2S(=O)(=O)c2ccc(OC)cc2)[C@@H](CO)N3)cc1	.	/	/	.
O=C(c1cc2ccccc2[nH]1)N1O[C@@H]2C=C[C@H]1C2	42	.	?	.
N/C(=N\OC(=O)C1CCCCC1)c1ccc(Br)cc1	65.8	/	.	.
C(=N\Nc1nncc2ccccc12)/c1ccccc1	.	.	38	.
COc1cccc(OCCCCCCN2CCOCC2)c1	.	.	/	112
O=C(COc1ccc2cc(Br)ccc2c1)N1CCOCC1	48	/	.	.
O=C(CSc1cn(Cc2ccccc2)c2ccccc12)Nc1nccs1	73.4	/	52.6	.
O=C1CSC(=Nc2ccccc2Cl)N1	/	/	.	/
Cc1cccnc1NC(=S)NC(=O)c1oc2ccccc2c1C	74	.	.	.
COc1ccccc1NC(=O)c1nnn(Cc2ccccc2)c1NC(=O)C(F)(F)F	.	/	.	.
CCCCOC(=O)CSc1nc(N)c(C#N)c(-c2ccc(OC)cc2)c1C#N	.	.	.	90
CC(=O)N1CCN(c2ccc(NC(=O)c3ccco3)cc2)CC1	.	.	.	.
O=C(N[C@H]1CC[C@H](CCNS(=O)(=O)c2ccccc2)O[C@H]1CO)c1cccnc1	.	/	/	.
C[C@@H]1CN([C@@H](C)CO)C(=O)c2cc(NC(=O)Nc3ccc(F)cc3)ccc2O[C@@H](C)CCCCO[C@@H]1CN(C)C	.	/	/	.
CCC(=O)Nc1ccc2c(c1)C(=O)N(C)[C@@H]1CC[C@@H](CC(=O)NCc3ccc(OC)cc3)O[C@@H]1CO2	.	/	/	.
C[C@@H]1CN([C@@H](C)CO)S(=O)(=O)c2ccc(-c3ccncc3)cc2O[C@@H]1CN(C)C	.	/	/	.
O=c1[nH]c2ccccc2nc1-c1ccc(Cl)cc1	/	/	50.9	/
SMILES	esBAF inh	MITF act	Wnt bcat act	Statin myotox sup
COCC(=O)N(C)C[C@H]1Oc2ncc(C#Cc3ccc(OC)cc3)cc2C(=O)N([C@H](C)CO)C[C@H]1C	.	/	/	.
Cc1ccc(NC(=O)c2cccs2)cc1	61	.	.	.
O=C(NNc1c2ccccc2nc2ccccc12)c1cccc(O)c1	/	.	/	/
NC(=O)C1CCN(Cc2nc3cc(Cl)ccc3c(=O)[nH]2)CC1	.	.	/	101.5
CC(Sc1nnc2ccccn12)C(=O)N1CCc2ccccc2C1 (stereo unspecified)	/	.	/	/
COc1ccc(S(=O)(=O)Nc2cccc3c2O[C@H](CN(C)C(=O)Nc2ccc(F)cc2)[C@H](C)CN([C@@H](C)CO)C3=O)cc1	.	/	/	130
C[C@@H]1CCCCO[C@@H](CN(C)C(=O)c2ccncc2)[C@H](C)CN([C@H](C)CO)C(=O)c2cc(NS(=O)(=O)c3ccc(F)cc3)ccc2O1	.	/	/	/
COc1ccccc1-c1cnc2c(c1)C(=O)N([C@@H](C)CO)C[C@@H](C)[C@@H](CN(C)C(=O)c1ccccc1)O2	.	/	/	.
O=C1CCN(c2ncccc2[N+](=O)[O-])CC1	/	.	.	/
Cc1ccccc1OCCCCn1cnc2ccccc21	.	/	/	.
C[C@@H]1CN([C@H](C)CO)C(=O)Cc2cc(NC(=O)CCCCCC(=O)Nc3ccccc3N)ccc2O[C@@H]1CN(C)Cc1ccc(Cl)c(Cl)c1	.	/	/	85
COc1cccc(Nc2nc(-c3ccc4c(c3)OCCO4)cs2)c1	/	87	/	/
CCOC(=O)C1CCN(C(=O)c2c(-c3c(Cl)cccc3Cl)noc2C)CC1	.	.	.	93
CCOC(=O)c1sc(NC(=O)c2ccc3nc[nH]c3c2)nc1C	52.9	.	.	.
C[C@@H]1CN([C@H](C)CO)C(=O)c2cc(C#C[C@@H](C)O)cnc2O[C@H]1CN(C)CC1CCCCC1	.	/	/	.
